Over roughly 16,000 sequences, “rpm ratio (pull-down/input)” has its median near 0.94; the highest 2% begin near 1.7. The sample holds the highest values, similar sequences and a random draw of the others, so the mix is not that of the screen.
Target: T1, MBP-FoxP1dN (Mus musculus, UniProt P58462 326-579)
T1 sequence: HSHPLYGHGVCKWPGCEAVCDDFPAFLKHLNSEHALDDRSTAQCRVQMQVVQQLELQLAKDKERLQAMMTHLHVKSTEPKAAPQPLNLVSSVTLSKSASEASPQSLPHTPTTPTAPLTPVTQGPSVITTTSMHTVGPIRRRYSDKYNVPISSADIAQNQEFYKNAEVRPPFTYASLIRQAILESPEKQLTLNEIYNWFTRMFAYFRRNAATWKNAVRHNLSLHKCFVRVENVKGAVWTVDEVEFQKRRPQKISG
Assay: PD-seq (MBP pull-down with sequencing); 20 mM Tris-HCl pH 7.5, 100 mM NaCl, 1.5 mM MgCl2, 0.4 uM protein, 0.1 uM dsDNA library, 30 min, room temperature, amylose pull-down; high values mean tight binding
Conditions: protein: recombinant; tags: His6-MBP; chain copies: 2; dsDNA, one strand shown
Method in brief: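 A degenerate double-stranded DNA library, filled in with Klenow, was added at 0.1 µM to 0.4 µM His6-MBP-tagged mouse FoxP3 or FoxP1 fragment lacking the N-terminus, expressed in E. coli. Incubation lasted 30 min at room temperature in Tris pH 7.5 buffer with NaCl and MgCl2, after which complexes were collected on amylose resin, washed three times, digested with proteinase K to free the DNA, barcoded by PCR and sequenced by Illumina. Binding is the pooled-replicate reads-per-million enrichment of pull-down over input.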

Sequence	binding signal
GATGATTGTTCTCCCAGCTGATGAATTGAACTTTTCGAGTAAACAAATTTTCCTAATCTTTCTGTTCAAGCGCCATCTAC	0.887 RPM ratio (pull-down/input)
GATGATTGTTCTCCCAGCTGATGAATTGTGTTTTTCGAGTAAACAAATTTTCCTAATCTTTCTGTTCAAGCGCCATCTAC	2.33 RPM ratio (pull-down/input)
GATGATTGTTCTCCCAGCTGATGAATTTCACTAGTCGAGTAAACAAATTTTCCTAATCTTTCTGTTCAAGCGCCATCTAC	0.76 RPM ratio (pull-down/input)
GATGATTGTTCTCCCAGCTGATGAATTTGTAATTTCGAGTAAACAAATTTTCCTAATCTTTCTGTTCAAGCGCCATCTAC	1.31 RPM ratio (pull-down/input)
GATGATTGTTCTCCCAGCTGATGAATTGTTTGCCTCGAGTAAACAAATTTTCCTAATCTTTCTGTTCAAGCGCCATCTAC	1.96 RPM ratio (pull-down/input)
GATGATTGTTCTCCCAGCTGATGAATTTTTGTGGTCGAGTAAACAAATTTTCCTAATCTTTCTGTTCAAGCGCCATCTAC	1.23 RPM ratio (pull-down/input)
GATGATTGTTCTCCCAGCTGATGAATTCCAGGCTTCGAGTAAACAAATTTTCCTAATCTTTCTGTTCAAGCGCCATCTAC	0.758 RPM ratio (pull-down/input)
GATGATTGTTCTCCCAGCTGATGAATTTGACACATCGAGTAAACAAATTTTCCTAATCTTTCTGTTCAAGCGCCATCTAC	0.966 RPM ratio (pull-down/input)
GATGATTGTTCTCCCAGCTGATGAATTTTTTTAGTCGAGTAAACAAATTTTCCTAATCTTTCTGTTCAAGCGCCATCTAC	1.05 RPM ratio (pull-down/input)
GATGATTGTTCTCCCAGCTGATGAATTTTTCTATTCGAGTAAACAAATTTTCCTAATCTTTCTGTTCAAGCGCCATCTAC	0.984 RPM ratio (pull-down/input)
GATGATTGTTCTCCCAGCTGATGAATTTTTTACATCGAGTAAACAAATTTTCCTAATCTTTCTGTTCAAGCGCCATCTAC	0.953 RPM ratio (pull-down/input)
GATGATTGTTCTCCCAGCTGATGAATTTGTACGCTCGAGTAAACAAATTTTCCTAATCTTTCTGTTCAAGCGCCATCTAC	1.13 RPM ratio (pull-down/input)
GATGATTGTTCTCCCAGCTGATGAATTAAATCTGTCGAGTAAACAAATTTTCCTAATCTTTCTGTTCAAGCGCCATCTAC	0.778 RPM ratio (pull-down/input)
GATGATTGTTCTCCCAGCTGATGAATTATGATTATCGAGTAAACAAATTTTCCTAATCTTTCTGTTCAAGCGCCATCTAC	1.51 RPM ratio (pull-down/input)
GATGATTGTTCTCCCAGCTGATGAATTTTCTTATTCGAGTAAACAAATTTTCCTAATCTTTCTGTTCAAGCGCCATCTAC	0.953 RPM ratio (pull-down/input)
GATGATTGTTCTCCCAGCTGATGAATTATTTACATCGAGTAAACAAATTTTCCTAATCTTTCTGTTCAAGCGCCATCTAC	2.34 RPM ratio (pull-down/input)
GATGATTGTTCTCCCAGCTGATGAATTTCAACATTCGAGTAAACAAATTTTCCTAATCTTTCTGTTCAAGCGCCATCTAC	0.964 RPM ratio (pull-down/input)
GATGATTGTTCTCCCAGCTGATGAATTGATGCATTCGAGTAAACAAATTTTCCTAATCTTTCTGTTCAAGCGCCATCTAC	1.74 RPM ratio (pull-down/input)

Source: article PMC12820563, “FoxP3 forms a head-to-head dimer in vivo and stabilizes its multimerization on adjacent microsatellites”
